From PubChem BioAssay (Tox21)
Results filed as inconclusive are left out. Activity calls are given as the source filed them. Calls follow the shape of the full dose curve.

Experiment: qHTS assay to identify small molecule agonists of the NFkB signaling pathway - cell viability counter screen (AID 1159515); also: nearly all actives have a fitted effect of over 55% in size
Conditions: NFkB-bla ME-180 viability, CellTiter-Glo luminescence, 5 h; series mostly up to 61 µM
Description: National Center for Advancing Translational Sciences [NCATS]
NIH Chemical Genomics Center [NCGC]
U.S. Environmental Protection Agency [EPA]
National Institutes of Environmental Health Sciences [NIEHS]
National Toxicology Program [NTP]
U.S. Food and Drug Administration [FDA]
Transcription factors and their stimulated target gene expression play pivotal roles across many cellular processes including responses to environmental stimuli. Proper regulation of associated pathways is critical to maintain cell health and function. Constitutive activation of transcription factor pathways has been implicated in tumors as it may block cellular functions such as apoptosis and lead to invasion and metastasis. One important transcription factor that stimulates gene expression in response to cytokines, UV radiation, and other stimuli is nuclear factor-kappa B (NFkB). To measure activation of the NFkB pathway, the CellSensor NFkB-bla ME-180 cell line (Life Technologies, Carlsbad, CA) that stably expresses beta-lactamase reporter gene under the regulation of a NF-kB response element was used. This assay allows measurement of the NFkB pathway activity induced by compounds in a ME-180 cell line. This system quantitates NF-kB activity using a FRET-based assay system where beta-lactamase expression disrupts FRET, allowing for fluorescent measurement of activity. This cell line has been used to screen the Tox21 10K compound library and to identify compounds that induce the NFkB pathway activity. The cytotoxicity of the Tox21 compound library against the NFkB-bla ME-180 cell line was tested in parallel by measuring cell viability using the CellTiter-Glo assay in the same wells.
Tox21 Assay Protocol Summary:
NFkB-bla ME-180 cells were dispensed at 2,000 cells/6 uL of assay medium per well into black wall/clear-bottom 1536-well plates using a Multidrop Combi (ThermoFisher Scientific, Waltham, MA) dispenser. After the assay plates were incubated at 37 C and 5% CO2 for an overnight, 23 nL of compounds dissolved in DMSO, positive controls or DMSO only was transferred to the assay plate by a Pintool station (Kalypsys, San Diego, CA). The assay plates were incubated at 37 C and 5% CO2 for 5 hr. One uL of LiveBLAzer B/G FRET substrate (Life Technologies) was added using a Flying Reagent Dispenser (Aurora Discovery, San Diego, CA) and the plates were incubated at room temperature for 1.5 hr. Fluorescence intensity (405 nm excitation, 460 nm and 530 nm emissions) was measured using an Envision plate reader (PerkinElmer, Shelton, CT). For cytotoxicity, 3 ul/well of CellTiter-Glo reagent was added into the assay plates using an FRD. After 30 min incubation at room temperature, the luminescence intensity was measured using a ViewLux plate reader (PerkinElmer).

| SMILES | outcome |
| --- | --- |
| Cc1ccc(S(=O)(=O)N=C=O)cc1 | inactive |
| CN1C(=O)CC[C@H]1c1cccnc1 | inactive |
| O=C1C(c2[nH]c3ccccc3c2O)=Nc2ccccc21 | inactive |
| CNC(=S)N(C)C | inactive |
| CC(C)=CCl | inactive |
| Nc1nc(N)nc(-c2ccccc2)n1 | inactive |
| CCOCC(=O)O | inactive |
| OCc1cccc(Oc2ccccc2)c1 | inactive |
| C=CC(=O)OCCC(=O)O | inactive |
| O=C(OCC1CCC2OC2C1)C1CCC2OC2C1 (stereo not given) | inactive |
| O=[N+]([O-])c1ccc2nc[nH]c2c1 | inactive |
| NCCCCCCN | inactive |
| CC(C)CC(=O)CC(C)CC(C)C (stereo not given) | inactive |
| CCCCCCCCCCCCCCCCO | inactive |
| CC(=O)c1ccc(O)cc1 | inactive |
| CCCCCCCCCCO | inactive |
| C=Cc1ccc(C)cc1 | inactive |
| O=C1c2ccccc2CCc2ccccc21 | inactive |
| O=S(=O)(O)c1ccccc1 | inactive |
| CCNc1cccc(C)c1 | inactive |

| SMILES | outcome |
| --- | --- |
| CC(C)(Oc1ccc(CCNC(=O)c2ccc(Cl)cc2)cc1)C(=O)O | inactive |
| OCc1ccccc1 | inactive |
| CC(CCl)OP(=O)(OC(C)CCl)OC(C)CCl (stereo not given) | inactive |
| C=C(C)CNCC | inactive |
| CCCCCCO | inactive |
| Cc1ccc([N+](=O)[O-])cc1S(=O)(=O)O | inactive |
| COCCOC(=O)c1ccccc1C(=O)OCCOC | inactive |
| O=C(O)/C=C/C(=O)O | inactive |
| Cc1ccc2ncccc2c1 | inactive |
| CC(C)CCCCCCCOC(=O)CCCCC(=O)OCCCCCCCC(C)C | inactive |
| C[C@]12CCC(=O)C=C1CC[C@@H]1[C@@H]2[C@@H](O)C[C@@]2(C)[C@H]1CC[C@]2(O)C(=O)CO | inactive |
| CC(=O)OCc1ccco1 | inactive |
| C[Si]1(C)O[Si](C)(C)O[Si](C)(C)O[Si](C)(C)O1 | inactive |
| O=C1CCCC1 | inactive |
| Nc1ccc(Cl)c(N)c1 | inactive |
| COC(=O)CCCC(=O)OC | inactive |
| CCCCCCCO | inactive |
| CCc1ccccc1CC | inactive |
| CCCCCCC=O | inactive |
| COc1ccc(OC)cc1 | inactive |
